According to PubChem BioAssay:

Tests used:
[1] = system: Human papillomavirus type 1a protein E7 (residues 44-93); assay: HPV1a E7 fragment binders on microarrays, primary screen, biochemical, small-molecule microarray, residues 44-93, 635 nm fluorescence (AID 1108); details: small-molecule microarray binding, fluorescence 635 nm; higher = more signal;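 also: E7 fragment applied at 1 µg/mL in TBST for 1 h at 4 C; score combines spot fluorescence with its signal to noise ratio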
[2] = modulators of HCV replicon luciferase signal, primary screen, HCV replication inhibitor project, Huh7 cells, luciferase reporter (AID 1109); details: 48 h, higher = more signal;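 also: huh7 hepatoma cells harbouring a luciferase neomycin HCV replicon reporter; luciferase luminescence as measure of HCV replicon replication; test concentration not given here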
[3] = target: Left-right determination factor 2 (Homo sapiens) (UniProt O00292); assay: LEFTY2 binders on small-molecule microarrays, primary screen, biochemical, small-molecule microarray, 635 nm fluorescence scan (AID 1110); details: LEFTY2 binding, higher = more signal
[4] = target: Calmodulin-1 (Homo sapiens) (UniProt P0DP23); assay: CALM1 binders on microarrays, EGTA buffer, profiling panel, biochemical, small-molecule microarray, Cy5-labelled CALM1 (AID 1111); details: Cy5-CALM1 binding fluorescence, higher = more signal;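 also: labelled calmodulin applied in Tris saline Tween buffer holding calcium plus EGTA and DTT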
[5] = target: Calmodulin-1 (Homo sapiens) (UniProt P0DP23); assay: calcium-bound CALM1 binders on microarrays, profiling panel, artefact control for SMM control-protein annotation, biochemical, small-molecule microarray, Cy5-labelled CALM1, plus calcium (AID 1112); details: Cy5-CALM1 binding fluorescence, higher = more signal;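 also: score merges spot fluorescence with signal to noise from triplicate slides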
[6] = small-molecule microarray binders of probe aWnt5a, primary screen, biochemical, biotinylated probe, 635/667 nm fluorescence (AID 1113); details: higher = more signal;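 also: score merges 667 nm fluorescence intensity with signal-to-noise per printed feature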
[7] = small-molecule microarray binders of probe aShh, primary screen, biochemical, biotinylated probe, 635/667 nm fluorescence (AID 1114); details: higher = more signal;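 also: probe is biotin-labelled aShh protein from a stem cell growth factor screen; measures binding of labelled protein to compounds printed on the slide; score merges feature fluorescence at 667 nm with signal-to-noise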
[8] = small-molecule microarray binders of probe aNog, primary screen, biochemical, biotinylated probe, 635/667 nm fluorescence (AID 1115); details: higher = more signal;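 also: probe is biotinylated aNog protein used at 0.15 µg/mL for 1 h at 4 C; z-score combines 667 nm fluorescence of each spot with its signal to noise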
[9] = target: Torsin-1A-interacting protein 1 (Homo sapiens) (UniProt Q5JTV8); assay: LAP1 binders from COS7 cell lysate, primary screen, small-molecule microarray, 635/667 nm fluorescence (AID 1116); details: COS7-hLAP1 lysate binding, 635 nm fluorescence, higher = more signal
[10] = target: Alpha-bungarotoxin (Bungarus multicinctus) (UniProt P60615); assay: alpha-bungarotoxin binders on microarray, profiling panel, artefact control for SMM control protein annotation, biochemical, small-molecule microarray, Alexa647 label, 635/667 nm fluorescence (AID 1117); details: alpha-BTX-A647 binding fluorescence, higher = more signal
Alpha-bungarotoxin (Bungarus multicinctus), sequence (P60615 whole entry, looked up): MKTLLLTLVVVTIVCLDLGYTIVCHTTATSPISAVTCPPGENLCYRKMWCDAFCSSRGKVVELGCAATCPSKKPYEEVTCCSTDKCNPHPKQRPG

Left-right determination factor 2 (Homo sapiens), sequence (O00292 whole entry, looked up): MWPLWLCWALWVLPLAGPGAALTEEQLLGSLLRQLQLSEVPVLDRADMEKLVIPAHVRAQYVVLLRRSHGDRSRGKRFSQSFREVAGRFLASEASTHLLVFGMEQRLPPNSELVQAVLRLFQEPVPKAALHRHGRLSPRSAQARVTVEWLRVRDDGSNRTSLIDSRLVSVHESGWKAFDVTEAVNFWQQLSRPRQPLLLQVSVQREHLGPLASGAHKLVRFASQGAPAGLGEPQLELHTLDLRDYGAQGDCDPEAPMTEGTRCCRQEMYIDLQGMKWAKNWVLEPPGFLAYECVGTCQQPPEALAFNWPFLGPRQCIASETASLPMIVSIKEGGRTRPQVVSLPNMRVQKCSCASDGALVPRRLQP
Torsin-1A-interacting protein 1 (Homo sapiens), sequence (Q5JTV8 whole entry, looked up): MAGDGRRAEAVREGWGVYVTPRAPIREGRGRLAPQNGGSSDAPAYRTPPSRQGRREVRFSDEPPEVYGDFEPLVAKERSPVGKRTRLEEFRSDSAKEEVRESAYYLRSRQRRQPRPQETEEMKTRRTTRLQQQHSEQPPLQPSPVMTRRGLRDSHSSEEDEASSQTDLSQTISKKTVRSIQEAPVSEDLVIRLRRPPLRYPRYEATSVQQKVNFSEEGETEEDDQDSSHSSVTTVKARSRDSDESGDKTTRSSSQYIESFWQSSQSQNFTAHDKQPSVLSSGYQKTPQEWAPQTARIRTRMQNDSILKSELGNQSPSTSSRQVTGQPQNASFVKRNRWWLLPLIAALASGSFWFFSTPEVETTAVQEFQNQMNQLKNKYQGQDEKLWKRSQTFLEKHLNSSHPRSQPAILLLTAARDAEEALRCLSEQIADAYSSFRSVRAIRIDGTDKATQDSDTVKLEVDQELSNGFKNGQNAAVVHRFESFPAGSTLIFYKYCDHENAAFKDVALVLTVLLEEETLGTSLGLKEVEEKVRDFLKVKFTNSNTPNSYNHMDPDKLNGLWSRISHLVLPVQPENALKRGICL

| SMILES | composite z-score [1] | z-score [2] | composite z-score [3] | composite z-score [4] | composite z-score [5] | composite z-score [6] | composite z-score [7] | composite z-score [8] | composite z-score [9] | composite z-score [10] |
| --- | --- | --- | --- | --- | --- | --- | --- | --- | --- | --- |
| O=C1c2ccccc2[C@](Cc2ccccc2I)(C(=O)NCc2ccccc2)[C@H](c2ccc(CO)cc2)N1C1CCCCC1 | 1.4 | -1.93 | 0.835 | 1.28 | 1.08 | -0.0691 | 0.217 | 0.347 | 0.616 | 0.705 |
| Cc1ccc(S[C@]2(C(=O)NCC(C)C)CC(=O)N(Cc3ccccc3Cl)[C@@H]2c2ccc(CO)cc2I)cc1 | 0.409 | -1.55 | -1.16 | -0.363 | -0.0595 | 0.31 | -0.221 | 0.515 | 0.359 | 1.48 |
| C=CC[C@@H](OC(=O)Nc1ccc(OC)cc1)c1ccc(OCCO)cc1 | -1.65 | 1.51 | -1.8 | -1.4 | -0.819 | -0.224 | 0.0723 | -0.364 | -0.326 | -0.809 |
| CCOC(=O)[C@H]1C/C=C/C[C@H](C(=O)OCC)C(=O)O[C@H]2[C@@H](OC)O[C@H](CO)[C@@H](OC(=O)CCc3ccccc3)[C@@H]2OC1=O | -0.431 | -1.85 | -1.59 | -0.381 | 0.367 | -0.184 | -0.0937 | 1.47 | 0.162 | -0.187 |
| CC(C)(C)OC(=O)CC[C@]1(C(=O)NCCN2CCOCC2)N=C(c2ccc(OCCCO)cc2)O[C@H]1c1ccccc1N=[N+]=[N-] | 0.775 | 1.08 | 0.245 | 1.3 | 0.374 | 0.0229 | 0.0214 | 1.73 | 1.7 | 1.04 |
| C=C[C@@H](C)[C@H](OC(=O)Nc1ccc(SC)cc1)c1ccc(OCCO)cc1 | -0.868 | 2.09 | -1.03 | -0.163 | 0.649 | 0.0423 | -0.206 | 1.41 | -0.111 | 0.0265 |
| O=C1OCC=C[C@H]2OC34C=CCN(c5ccc(Cl)cc5)C(=O)[C@H]3N(CCCCCO)C(=O)[C@@H]4[C@@H]12 (stereo not given in full) | -0.932 | -0.621 | -1.92 | -0.501 | 0.0666 | -0.172 | 0.0121 | 0.347 | 0.0462 | -1.64 |
